# Measured values from ChEMBL document CHEMBL3988442, “University of Dundee, Small-Polar-MMV Screening Library” (2021).
# Out of some 48,000 compounds screened, about 13,000 (27%) showed an effect of 50% or more. Some of the results follow.
# System: Wolbachia pipientis
# Assay: Anti-Wolbachia Cell-Based Screen
# Format: functional
# Parameters: scale not given: in the data most compounds retested in dose-response had high values
# Conditions: 5 µM
row,Structure (SMILES),Percent Effect [%]
1,Cc1cc(C)nc(NC2CCC(=O)N(C)C2)n1 (centres undefined),-12.68
2,COc1ccc2c(c1)OCC(Cc1ccc(CN)cn1)C2 (centres undefined),-20.89
3,CN(CC1CCN(CCO)CC1)CC(O)c1ccc(F)cc1F (centres undefined),7.101
4,CCc1noc(C(C)N2CCN(Cc3ncc(C(C)(C)C)o3)CC2)n1 (centres undefined),-21.42
5,CS(=O)(=O)NCC1CCCN(c2ccc(C(F)(F)F)cn2)C1 (centres undefined),7.899
6,CN1CCCCC1c1nc(Cc2cccc(F)c2)no1 (centres undefined),-5.711
7,CCc1nc(CC(=O)N2CCCC2c2c(C)nn(C)c2OC)cs1 (centres undefined),118.7
8,O=S(=O)(CC1CCCCC1)NCc1ccc(O)nc1,-3.814
9,COc1c(C2CCCN2C(=O)c2sccc2C#N)c(C)nn1C (centres undefined),-24.73
10,CC(C)c1cn(CC(=O)NC2CC(=O)N(CCc3ccccc3)C2)nn1 (centres undefined),94.88
11,CC(Cn1cnc2cn(C)nc2c1=O)Oc1cccnc1 (centres undefined),-0.8182
12,Cc1ccc2nc(C3CCCN(CC(C)C)C3)nc(O)c2c1 (centres undefined),109.3
13,CN1CCC(NC(=O)Nc2ccc(F)c(-n3cccc3)c2)C1=O (centres undefined),0.2161
14,CC(C)C(=O)NC1CCCc2nc(N3CCOCC3)ncc21 (centres undefined),72.33
15,CCOC(C)c1nc(Cn2cc(C(=O)NC)ccc2=O)cs1 (centres undefined),-7.956
16,COc1ccc2c(ccn2CC(=O)Nc2n[nH]c(C(C)C)n2)c1,99.9
17,CN(C)C(=O)N1Cc2nnn(CC3CC3)c2C(COCC2CC2)C1 (centres undefined),117.2
18,CCOc1cc(CN(C)CCOC)ccc1OC(F)F,9.652
19,OCCn1cc(CN2CCN(CCOc3ccccc3)CC2)cn1,-4.681
20,CCc1nnc2n1CCN(C(=O)c1ccccc1OCC1CC1)C2,-2.361
21,CN(Cc1cn2c(n1)CN(CC1CCOC1)CC2)Cc1ccco1.O=C(O)C(F)(F)F.O=C(O)C(F)(F)F (centres undefined),11.13
22,COc1cc(CNC(=O)C(C)SC)cc(Br)c1OC (centres undefined),11.13
23,CN1CCN(Cc2cn3c(n2)CN(C(=O)c2ccco2)CC3)CC1,-12.05
24,Cc1nn(C)cc1CN1CCC(C2Nc3ccccc3S(=O)(=O)N2)CC1 (centres undefined),-11.33
25,FC(F)(F)c1cc(NCCn2ncnn2)nc(-c2cccnc2)n1,-6.298
26,CCc1nc(CN(C(C)=O)C2CCN(CCc3cccs3)C2)no1 (centres undefined),109.6
27,COc1cc(-c2cccc3c2OC(CN)C3)ccc1O (centres undefined),12.42

row,Structure (SMILES),Percent Effect [%]
1,O=C(O)c1cn(CC2CCCN(c3nccc4occc34)C2)nn1 (centres undefined),6.714
2,Cn1ccc2c(-c3cc(N)nc(N4CCOCC4)n3)ccnc21,88.78
3,COc1ccc(N2CCC(N3C[C@H](NC(C)=O)[C@@H](C(C)C)C3)CC2)cc1,0.1798
4,NC(=O)CN1CCC(NC(=O)COc2ccc(Cl)c(Cl)c2)CC1,99.17
5,CC(C)Nc1ccc(-c2ccnc3c2ccn3C)nn1,-2.658
6,Cc1ccc2c(n1)N(CCn1cccn1)CCN(CC1CC1)C2.O=C(O)C(F)(F)F.O=C(O)C(F)(F)F,102.9
7,Cc1ccc(N2CCO[C@H]3CN(Cc4cc(C)on4)CC[C@H]3C2=O)cn1.O=C(O)C(F)(F)F.O=C(O)C(F)(F)F,-4.354
8,CCCc1cc(NCc2nc(COC)no2)n2nccc2n1,-5.978
9,COCCN1C[C@H]2[C@@H](C1)N(C(=O)c1cccs1)CC[C@H]2OC,-4.854
10,CC(C)c1noc(C(C)N2CCN(Cc3noc(C(C)(C)C)n3)CC2)n1 (centres undefined),117.7
11,CN1CCCC(CCC(=O)N2CCc3sc(C(=O)N(C)C)cc3C2)C1 (centres undefined),-22.79
12,CS(=O)(=O)NC(=O)c1nnn(-c2ccccc2)c1C1CC1,97.89
13,CCC(C#N)NC(=O)CCCOc1cccc(C(C)=O)c1 (centres undefined),2.653
14,CCc1nc(CCNS(=O)(=O)c2cccc(C(=O)N(C)CC)c2)cs1,4.281
15,Cc1cnn(CC2CN(Cc3cccc(C(N)=O)c3)CCO2)c1 (centres undefined),99.45
16,Cc1csc(CCNc2ccc(C#N)cc2F)n1,-5.881
17,CC(C)CC(NC(=O)C1=CCCC1)C(=O)N1CCC(CO)CC1 (centres undefined),0.4021
18,COCC1CC2(CCN(C(=O)c3ccc(F)cc3C)CC2)CO1 (centres undefined),14.78
19,Cc1ccc(-c2noc(C(O)CC(C)C)n2)nn1 (centres undefined),-5.785
20,CCCC(C)(C)NC(=O)CCN1CCOC1=O,8.427
21,Cc1noc(C)c1CCC(=O)NC(C)c1nnc2n1CCC2 (centres undefined),-11.45
22,COCCOCC(=O)N1CCC(c2ccccc2F)C1 (centres undefined),5.027
23,Cc1cc(-c2cccc(C(=O)O)c2)nc(C2CCN(C(C)C)CC2)n1,102.4
24,COc1ccc(C)cc1-n1c(COC(C)C)n[nH]c1=O,0.04984
25,CCn1nnnc1-c1cccc(NC(=O)CCc2cnn(C)c2)c1,-3.137
26,O=C(O)C1CCN(c2nc3c(-c4ccccc4F)csc3c(=O)[nH]2)CC1,-3.996
27,C[C@@H]1CN(Cc2ccccn2)C[C@]12CCN(Cc1cccnc1)C2=O.O=C(O)C(F)(F)F.O=C(O)C(F)(F)F.O=C(O)C(F)(F)F,86.67
